RBX1-CUL1 inh: blocks human RBX1-Cullin-1 di-ubiquitin formation | P62877+Q13616 | in vitro K48 di-Ub FRET, acceptor:donor ratio, 45 min | inhibition, % at 10 µM | 140,000 tested, 0.6% active; in the data active = inhibition above about 25%
Target sequence (P62877 whole entry, looked up): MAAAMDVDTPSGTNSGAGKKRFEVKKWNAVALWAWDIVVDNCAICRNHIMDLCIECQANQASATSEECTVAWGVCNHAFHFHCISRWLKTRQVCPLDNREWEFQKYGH
Target sequence (Q13616 whole entry, looked up): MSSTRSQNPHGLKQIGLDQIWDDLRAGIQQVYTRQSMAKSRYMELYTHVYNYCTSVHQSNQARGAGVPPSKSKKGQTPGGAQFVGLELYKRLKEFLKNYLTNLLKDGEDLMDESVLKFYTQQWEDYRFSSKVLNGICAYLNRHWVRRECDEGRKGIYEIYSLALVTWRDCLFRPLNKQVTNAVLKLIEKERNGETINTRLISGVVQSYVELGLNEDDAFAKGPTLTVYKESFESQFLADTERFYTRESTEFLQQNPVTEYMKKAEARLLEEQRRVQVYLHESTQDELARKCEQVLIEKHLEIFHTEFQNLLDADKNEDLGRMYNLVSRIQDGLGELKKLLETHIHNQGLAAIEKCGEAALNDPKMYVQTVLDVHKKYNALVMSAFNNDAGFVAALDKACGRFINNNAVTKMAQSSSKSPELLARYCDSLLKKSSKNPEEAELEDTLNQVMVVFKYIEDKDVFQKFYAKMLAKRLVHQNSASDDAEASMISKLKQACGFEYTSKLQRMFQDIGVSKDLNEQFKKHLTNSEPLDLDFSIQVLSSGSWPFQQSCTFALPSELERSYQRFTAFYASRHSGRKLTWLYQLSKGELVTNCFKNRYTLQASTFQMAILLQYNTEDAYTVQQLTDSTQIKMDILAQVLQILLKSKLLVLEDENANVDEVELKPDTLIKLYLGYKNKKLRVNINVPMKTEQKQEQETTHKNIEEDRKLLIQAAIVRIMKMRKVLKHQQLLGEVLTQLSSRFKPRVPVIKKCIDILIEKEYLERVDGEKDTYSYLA
An asterisk follows results filed as active. The full list was thinned out, with hits kept by preference.

SMILES	RBX1-CUL1 inh
O=C(N/N=C/c1ccccc1OCc1ccc([N+](=O)[O-])cc1)c1cc2c(ccc3ccccc32)o1	4
Cc1ccccc1Nc1nc(-c2ccc3ccccc3c2)cs1	5
Cc1cccc(OC(=O)c2ccc(Cl)c(Cl)c2)c1	-1
COC(=O)C1[C@](C)(C(=O)OC)N=N[C@@]1(C)C(=O)OC	-3
O=C1NN(c2cccc(F)c2)C(=O)/C1=C\c1cccc(OC(=O)c2cccs2)c1	27*
CCn1c(Oc2cccc(OC)c2)nc2c1c(=O)n(C)c(=O)n2C	11
COC(=O)c1c(C)sc(-c2c(-c3ccc(OC)c(F)c3)[nH]c3c2c(=O)n(C)c(=O)n3C)c1O	3
N#Cc1c(-c2ccccc2)cc(-c2ccccc2)nc1SCCN1CCOCC1	100*
Ic1ccn[nH]1	12
Cc1csc(-c2ccccc2)cc1=O	7
CN(CCN1CCCCC1)C(=O)c1cc(COc2ccc3c(c2)OCO3)[nH]n1	-2
COc1ccccc1Oc1ncnc2scc(-c3ccc(Cl)cc3)c12	-3
Cc1ccc(OCC(=O)Nc2c(C)cccc2C)c(C)c1	5
O=C1NC(=S)NC(=O)C1=Cc1ccc(-c2ccccc2Cl)o1	1
CC(OC1CC(=O)CC2C(=O)c3c(O)ccc(O)c3C(=O)C12)c1ccc2ccccc2c1 (configuration not stated)	97*
COc1ccc(CNC(=O)c2nn3c(C(F)(F)F)cc(-c4ccc(Br)cc4)nc3c2Br)cc1	-7
Fc1c(F)c(F)c2nc3c(cc2c1F)c(-c1ccccc1)nn3-c1ccccc1	3
CN1CCOC(C)(C(O)c2ccccc2)C1=O (configuration not stated)	3
CC1=C(C#N)c2nc(N)c(C#N)c(C)c2/C1=C\c1cccc(F)c1	-4
Cc1cc(C(F)(F)F)n2nc(N)c(N=Nc3ccccc3)c2n1	0
COC(=O)c1cccc(-c2ccc(/C=C3\C(=O)N(c4cccc(C(=O)O)c4)N=C3C(F)(F)F)o2)c1	95*
CCOC(=O)NC(=S)NN(C)c1nc(C)c2ccccc2n1	2
CCOC(=O)c1c(-c2ccc(Cl)cc2)csc1NC(=O)c1ccccc1Cl	5
CS(=O)(=O)c1ccccc1C(=O)O	4
COc1ccc(C(C)OC2CC(=O)CC3C(=O)c4cccc(O)c4C(=O)C23)cc1 (configuration not stated)	2
SMILES	RBX1-CUL1 inh
C=CCOc1ccc(/C=C2\SC(=Nc3ccccc3)NC2=O)cc1OCC	-3
Cc1ccccc1NC(=O)CN1C(=O)S/C(=C/c2ccccc2)C1=O	-1
Cc1ccccc1NCN1C(=O)/C(=C/c2cccs2)SC1=S	16
CCc1ccccc1-n1c(C)cc(/C=C2\C(=O)NC(=O)N(c3cccc(C)c3)C2=O)c1C	7
O=C1C=C(N2CCOCC2)c2ccccc2C1=O	76*
Cc1ccc(-c2nn3c(N)c(C#N)nnc3c2Cl)cc1	94*
CCOc1ccc(Br)cc1/C=C1/C(=O)NN(c2ccc(I)cc2)C1=O	21
CCOc1ccc(C2CC(=O)Nc3cc4c(cc32)OCO4)cc1 (configuration not stated)	10
Cc1ccc(/C=N/NC(=O)CSc2nnc(-c3ccc(Br)cc3)n2C)cc1	-1
COc1ccc(-n2cc(Cl)nc(Oc3ccc4ccc(=O)oc4c3)c2=O)cc1	2
COc1cccc([C@H]2Nc3ccc(S(=O)(=O)Nc4ccc(C)c(C)c4)cc3[C@H]3C=CC[C@H]32)c1	-5
O=C(/C=C/c1ccccc1)N1CCC(N2CCC(C(=O)N3CCCC3)CC2)CC1	-5
O=C1NN(c2cccc(Cl)c2)C(=O)/C1=C\c1ccc(-c2ccc(Br)cc2C(=O)O)o1	80*
Cc1ccc(N2C(=O)/C(=C/c3ccc(N4CCOCC4)o3)C(=O)NC2=S)cc1Cl	8
Cc1ccc(F)c(CNC(=O)Cn2nnnc2CN2CCCC2)c1F	3
CCN(CC)CCN(CC)C(=O)CCc1nnc(-c2ccc3c(c2)OCO3)o1	-1
CCOC(=O)C1=C(C)N=c2s/c(=C/c3cc(Br)c(O)cc3O)c(=O)n2C1c1ccc(OCC)cc1 (configuration not stated)	66*
O=C(CC1CCCC1)N1CCCC(N2CCN(c3ccc(F)cc3)CC2)C1 (configuration not stated)	6
CC(=O)N1N=C(c2ccccc2O)CC1c1ccc(Cl)cc1 (configuration not stated)	-5
COc1cc(/C=C2\C(=O)N(c3ccc(S(N)(=O)=O)cc3)N=C2C(F)(F)F)ccc1OCC(C)C	35*
O=C(O)CN1C(=O)/C(=C/c2ccccc2C(F)(F)F)SC1=S	-1
CCOC(=O)C1(CCOc2ccccc2)CCCN(C)C1 (configuration not stated)	-2
COc1ccccc1-c1nnc2sc(-c3ccncc3)nn12	1
Cc1ccc(-n2c(-c3ccccc3)cc(-c3ccccc3)nc2=O)cc1	-10
O=C(CN1C(=O)S/C(=C\c2ccco2)C1=O)c1ccc(Br)cc1	-1
SMILES	RBX1-CUL1 inh
COc1ccc(-c2ccc(OC)c(OC)c2OC)c(OC)c1OC	-5
Nc1ccc(S(=O)(=O)N2CCc3ccccc32)cc1	5
CS(=O)(=O)N(Cc1ccccc1Cl)c1ccc(C(=O)NCCSc2ccc(Cl)cc2)cc1	4
CCCCCOC(=O)C(C)n1cnc2sc3c(c2c1=O)CCCC3 (configuration not stated)	3
N#CC1=CC2CCCCCCC2=NC1=S (configuration not stated)	0
Cc1nc2sc3c(c2c(=O)[nH]1)CCN(Cc1ccccc1)C3	-1
CC(=O)C1=NC(=O)c2ccccc2C1O (configuration not stated)	53*
O=C(COc1cccc2ccccc12)Nc1ccc(Cl)cc1C(=O)O	25*
CN=C1CC=C(Br)C=C(C(=O)/C=C/c2ccc(Cl)cc2)C1=O	63*
CC(=O)c1cc2c(cc1NC(=O)CSc1nnc3n(N)cnn13)OCO2	-12
CCOc1cc(C(c2c(C)[nH][nH]c2=O)c2c(C)[nH][nH]c2=O)cc(I)c1O	-2
COc1cc(/C=C2/C(=O)NN(c3ccccc3)C2=O)cc(OC)c1O	10

Bioassay records from PubChem.
